Only some compounds are listed: those with a hit (about 12% of all), similar ones and a draw of the others.
HCV inh: inhibitors of hepatitis C virus infection. Huh7.5.1 HCVcc-Cre infection, luciferase reporter, 44 h. Potency, µM (series often up to 41.8 µM), for inactives: at the highest dose activity change, negative = inhibition, hits mostly inhibitors. 3.4% of 340,000 active; also: % is scaled to controls: 0 for no effect and ±100 for the full control effect
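Seed cells (1,000/well) for 4 h; treat with compound and infect with HCVcc-Cre, moi about 0.5. Incubate 44 h, then detect luciferase activity.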
NS1 function inh: blocks influenza NS1 protein function; 0.4% of 270,000 active; Potency, µM (top dose mostly 46.1 µM), inactives show at the top dose activity, positive = more growth; calls by dose curve; also: actives are rising curves; nearly all actives have a fitted effect of over 50% in size
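Read-out: OD600 growth recovery of NS1-expressing budding yeast. Cells grown overnight at 30C in -URA glucose medium, washed, resuspended and diluted 1:100 in 2% galactose assay medium, pH 6.0. Same strain lacking NS1 served as positive control.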
Pf growth 96h: inhibits malaria parasite growth, 96 h. P. falciparum luciferase reporter growth, 96 h. Potency, µM (top dose mostly 28.7 µM), for the others: at the top dose activity change, negative = inhibition, actives largely listed as inhibitors. 6.9% of 320,000 active. AID 504834; also: % is scaled to controls: 0 for no effect and ±100 for the full control effect
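Luminescence readout: decreased luciferase signal marks inhibited growth of reporter-expressing P. falciparum in infected red cells (2% hematocrit, 0.05% parasitemia final), exposed to compound two generations (96 h, 37 C, 5% CO2).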
Pf growth 48h: P. falciparum growth inhibition at 48 hours (one generation) | Potency, µM (highest dose often 28.7 µM), inactives show at the top dose activity change, negative = inhibition, hits mostly inhibitors | P. falciparum luciferase growth in erythrocytes, 48 h | 5.9% of 310,000 active | AID 504832; also: % is scaled to controls: 0 for no effect and ±100 for the full control effect
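Luciferase-expressing parasites in RBCs, 2% Hct / 0.1% parasitemia final; RPMI 1640 + 0.5% Albumax; 37 C, 5% CO2, one generation; luminescence read-out, lower signal = inhibition.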
AMA1-RON2 inh: inhibitors of Plasmodium falciparum AMA1-RON2 interaction; AlphaScreen AMA1-biotinylated RON2 peptide binding; Potency, µM (top dose mostly 58.2 µM), inactives show at the top dose activity change, negative = inhibition, most hits filed as inhibitors; 0.2% of 360,000 active; AID 720542;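 also: 0% = vehicle wells and -100% = peptide control; nearly all actives have a fitted effect of over 45% in size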
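AMA1 (3D7) with his tag at 25 nM final met compounds first, then biotinylated RON2 peptide at 25 nM; detection used donor plus acceptor beads, 10 µg/mL apiece, read by AlphaScreen after 30 min at room temperature.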
SARS PLP yeast: blocks SARS-CoV papain-like protease in a yeast assay | S. cerevisiae expressing SARS-CoV PLpro, growth rescue | Potency, µM (series often up to 32.9 µM), for the others: top-dose activity, positive = growth rescue, usual class: activators | 0.19% of 330,000 active; calls by dose curve; also: 0% is about no effect; nearly all actives have a fitted effect of over 55% in size
An asterisk follows results filed as active; ? = inconclusive; . = not tested or not shown; [ ] = remark or other dose. Unless noted, calls follow the shape of the dose curve; as a rule, active = well fitted curve in the direction sought with a large enough effect; inconclusive = small, poorly fitted or top-dose-only effect, or another doubt; inactive = no such curve, though single readings can be large; an effect the other way counts as inactive or inconclusive. Potency is read from the fitted curve at half-maximal effect.

SMILES	HCV inh	NS1 function inh	Pf growth 96h	Pf growth 48h	AMA1-RON2 inh	SARS PLP yeast
Cc1ccc(S(=O)(=O)NCc2cn3ccccc3n2)c(C)c1	3%	-2%	0%	5%	0%	-2%
Cc1nn(S(=O)(=O)c2ccc(F)cc2)c(C)c1S(=O)(=O)N1CCOCC1	25%	18%	-4%	9%	-1%	-3%
Cc1ccc(Oc2ncccc2N)c2c1CCC2	19%	-7%	64%	-7%	-5%	-2%
Cc1ccc(NC(=O)c2cccc(S(=O)(=O)N3CCN(c4ccccc4)CC3)c2)nc1	13µM*	.	?	?	-17%	-2%
CCOc1cc(/C=C2/NC(=O)N(CC(=O)Nc3cccc(C)c3)C2=O)ccc1OC	-13%	14%	-17%	20%	12%	9%
Cc1cccc(N(C)S(=O)(=O)c2csc(C(N)=O)c2)c1	7%	-1%	0.66µM*	-11%	5%	1%
CSC1=NC(C)(C)C=C(/C=C/c2ccc(Cl)cc2Cl)N1	?	.	12µM*	?	-4%	1%
O=C(NC(=S)N(CCO)Cc1ccccc1)c1ccc(F)cc1Cl	-3%	-4%	-7%	-5%	87%	1%
Nc1nnnn1CC(=O)N/N=C/c1ccccn1	17%	3%	-1%	13%	107%	1%
O=S(=O)(Nc1ccc(-c2ccc3nncn3n2)cc1)c1cccc(F)c1	-16%[8.37 µM]	.	-3%	-13%	-10%	0%
ON=C1c2ccccc2-c2ccccc21	?	-47%	49%	.	7%	-5%
COc1ccc([C@H]2C[C@@H](O)C[C@@H](CCn3cc(-c4ccccc4)nn3)O2)cc1	.	.	.	.	-2%	.
CC(C)(C)C(=O)N(Cc1ccc(Cl)cc1)c1cnccn1	?	-2%	5.2µM*	3.3µM*	-1%	-1%
COc1ccc(/C=N/NC(=O)c2cccnc2)c(C(=O)O)c1OC	26%	1%	68%	9%	1%	-1%
COc1ccc(NC(=O)CSc2nnc(Cn3nnc4ccccc43)n2C)cc1	-6%	-2%	.	8%	-3%	-5%
COC(=O)c1cc(OC)c(OC)cc1NC(=O)c1cc(C(C)(C)C)oc1C	6%	5%	?	2.9µM*	-1%	-1%
Cc1ccc2c(c1)C(=O)C(=O)N2CCCOc1ccccc1C	?	4%	?	24%	?	1%
CC1Cc2ccccc2N1CC(=O)NCc1ccccc1Cl (stereo unspecified)	?	4%	10%	-6%	4%[11.6 µM]	21%
CCCc1nc2c(C)ccc(C)c2c(N)c1CC	?	-7%	9.3µM*	13µM*	-12%	5%
Cc1ccccc1NC(=O)COC(=O)C1(C)CC1(Cl)Cl (stereo unspecified)	12%	3%	21%	41%	0%	-4%
CCOc1ccc(-n2c(SCC(N)=O)nc3sc4c(c3c2=O)CCN(C)C4)cc1	12%	-2%	0.66µM*	1.5µM*	-9%	0%
C=CCOc1cccc(/C=N/NC(=O)CN2CCCCC2)c1	3%	0%	22%	26%	1%	-2%
Cc1ccc(S(=O)(=O)N(C)CC(=O)Nc2nc3ccccc3s2)cc1	?	-53%	6.6µM*	-9%	-2%	-15%
Cc1ccc(/C(=N\O)c2oc3c(C)c4oc(=O)cc(C)c4cc3c2C)cc1	5.6µM*	3%	9.3µM*	?	-3%	-20%
CN(c1ccc(OCC(=O)Nc2nc3ccccc3s2)cc1)S(=O)(=O)c1ccccc1	?	5%	5.2µM*	?	6%	-3%
Cc1cc(NC(=O)C2CC=CCC2C(=O)O)ccc1NC(=O)c1ccccc1 (stereo unspecified)	14%	3%	9.3µM*	?	-11%	24%
